Assay [1] can be described thus: A CellTox Green Cytotoxicity Assay to monitor cytotoxicity in HepG2 cells - 8 hour (AID 1224890). Further: nearly all actives have a fitted effect of over 45% in size. The essentials: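 HepG2 cells were seeded together with the CellTox Green dye at 600 cells/well, left 5 h at 37 C/5% CO2, then given compounds in DMSO. Fluorescence from dye bound to dead-cell DNA was read repeatedly over 40 h of treatment at 37 C.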
A short description of assay [2]: qHTS assay to identify small molecule antagonists of the estrogen receptor alpha (ER-alpha) signaling pathway using the BG1 cell line in the presence of 0.1 nM 17-beta-estradiol - cell viability counter screen (AID 1259241). Further: nearly all actives have a fitted effect of over 40% in size. Further: potency means the concentration at half of the fitted maximal effect. The essentials: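 CellTiter-Fluor read (30 min, 37C) on ER-alpha/ERE-luc VM7Luc4E2 cells; 22 hr compound treatment; agonist 0.1 nM E2 final; same-well multiplex.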

Assay [3] in a line: qHTS assay to identify small molecule phospholipidosis (PLD) inducers (AID 1259344; active means well fitted curve in the direction sought with a large enough effect; an effect the other way counts as inactive or inconclusive). In short, it runs like this: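 HepG2 cells on collagen I, attached 4 h at 37 C, were co-treated with compound and LipidTOX Red dye for 24 h at 37 C, then fixed with paraformaldehyde plus Hoechst 33342 and imaged by high-content microscopy for phospholipid accumulation.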
Assay [4] in a line: qHTS assay to identify small molecule HDAC inhibitors (AID 1259364). Further: nearly all actives have a fitted effect of over 45% in size. Further: potency means the concentration at half of the fitted maximal effect. The essentials: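 Wild-type HCT-116 cells were plated overnight, exposed to compounds for 2 h at 37 °C, then given HDAC-Glo class I/II luminogenic reagent for 30 min at room temperature before luminescence was read.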
A short description of assay [5]: qHTS assay to identify small molecule HDAC inhibitors - cell viability counter screen (AID 1259365). Further: series mostly up to about 92 µM; nearly all actives have a fitted effect of over 50% in size. In short, it runs like this:
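To flag cytotoxic hits, 1,500 wild-type HCT-116 cells per well, plated the day before, receive test compounds for 2hr at 37 C before CellTiter-Glo reagent and a luminescence read.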

A short description of assay [6]: qHTS assay to identify small molecule agonists of the sonic hedgehog signaling (Shh) pathway - cell viability counter screen (AID 1259366). Further: nearly all actives have a fitted effect of over 50% in size. Further: potency means the concentration at half of the fitted maximal effect. The essentials:
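Fluorescence from CellTiter-Fluor reports live cells in this counter screen. NIH/3T3-derived Gli1-Luc reporter cells receive test compounds for 24hr at 37C; reagent goes in at 23hr.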

The nature of assay [7]: qHTS assay to identify small molecule antagonists of the sonic hedgehog signaling (Shh) pathway - cell viability counter screen (AID 1259367). Further: nearly all actives have a fitted effect of over 55% in size. Further: potency means the concentration at half of the fitted maximal effect. In short, it runs like this:
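NIH/3T3-derived Gli1-Luc reporter cells (2,000 per well) rested 4 hr at 37 C, then received DMSO compounds plus conditioned medium. After 23 hr of treatment, CellTiter-Fluor was added for 1 hr at 37C and fluorescence read.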

The target of assay [8] is Androgen receptor (Homo sapiens) (UniProt P10275). Description: qHTS assay to identify small molecule antagonists of the androgen receptor (AR) signaling pathway using the MDA cell line in the presence of 0.5 nM R1881 (AID 1259243). Further: nearly all actives have a fitted effect of over 50% in size. In short, it runs like this: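 MDA-kb2 human breast carcinoma cells carrying an MMTV-luciferase reporter (AR- and GR-responsive) were plated, rested 5 hr at 37C, dosed with compounds, then stimulated with 0.5 nM R1881 (final) for 16 hr; luminescence was read after ONE-Glo.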
Sequence of Androgen receptor (Homo sapiens) (P10275 whole entry, looked up): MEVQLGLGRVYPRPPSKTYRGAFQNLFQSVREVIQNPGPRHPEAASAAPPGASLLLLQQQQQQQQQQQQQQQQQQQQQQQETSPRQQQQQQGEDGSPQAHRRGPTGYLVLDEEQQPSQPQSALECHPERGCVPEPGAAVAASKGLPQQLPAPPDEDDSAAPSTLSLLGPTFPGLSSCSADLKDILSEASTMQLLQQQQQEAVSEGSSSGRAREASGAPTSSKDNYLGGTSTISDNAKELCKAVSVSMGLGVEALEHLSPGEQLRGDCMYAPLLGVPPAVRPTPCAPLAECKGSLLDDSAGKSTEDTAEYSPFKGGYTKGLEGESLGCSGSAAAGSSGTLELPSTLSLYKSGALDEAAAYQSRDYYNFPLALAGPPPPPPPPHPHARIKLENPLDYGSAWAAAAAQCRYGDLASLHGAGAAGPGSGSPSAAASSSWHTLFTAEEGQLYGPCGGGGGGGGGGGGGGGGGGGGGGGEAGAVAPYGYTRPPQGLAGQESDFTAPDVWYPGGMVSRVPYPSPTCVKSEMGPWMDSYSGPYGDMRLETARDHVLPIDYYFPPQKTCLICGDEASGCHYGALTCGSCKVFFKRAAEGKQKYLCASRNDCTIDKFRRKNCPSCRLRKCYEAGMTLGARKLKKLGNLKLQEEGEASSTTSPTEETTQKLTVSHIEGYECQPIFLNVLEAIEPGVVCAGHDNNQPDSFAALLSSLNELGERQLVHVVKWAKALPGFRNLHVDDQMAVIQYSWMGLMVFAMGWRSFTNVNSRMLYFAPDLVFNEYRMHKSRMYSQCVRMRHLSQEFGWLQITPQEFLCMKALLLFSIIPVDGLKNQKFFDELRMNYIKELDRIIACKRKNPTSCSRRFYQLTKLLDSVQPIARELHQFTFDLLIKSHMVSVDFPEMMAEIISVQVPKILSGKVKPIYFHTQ

Assay [9] concerns the target Estrogen receptor (Homo sapiens) (UniProt P03372). Description: qHTS assay to identify small molecule antagonists of the estrogen receptor alpha (ER-alpha) signaling pathway using the BG1 cell line in the presence of 0.1 nM 17-beta-estradiol (AID 1259244). Further: nearly all actives have a fitted effect of over 50% in size. In short, it runs like this: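 VM7Luc4E2 cells (endogenous full-length ER-alpha, stable 4xERE-luciferase) were grown 5 days in phenol red-free medium with charcoal-stripped FBS, then exposed 22 h at 37C to compounds plus 0.1 nM (final) 17beta-estradiol; ONE-Glo luminescence read-out.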

Molecules are shown by their SMILES. Values joined by “and” are separate entries in the source; they are usually repeats but may differ in a detail not shown here. Equal values may be shown once. Inconclusive results are not listed. A structure can be active in one record and inactive in another. Active and inactive are the calls of the source. Unless noted, the call rests on the fitted dose curve; in most records, active means well fitted curve in the direction sought with a large enough effect in the repeat runs; inconclusive means weak or mixed curves; inactive means no such curve, though single readings can be large; an effect the other way counts as inactive or inconclusive.

33 compounds from PubChem BioAssay (Tox21) can be followed below.

Sequence of Estrogen receptor (Homo sapiens) (P03372 whole entry, looked up): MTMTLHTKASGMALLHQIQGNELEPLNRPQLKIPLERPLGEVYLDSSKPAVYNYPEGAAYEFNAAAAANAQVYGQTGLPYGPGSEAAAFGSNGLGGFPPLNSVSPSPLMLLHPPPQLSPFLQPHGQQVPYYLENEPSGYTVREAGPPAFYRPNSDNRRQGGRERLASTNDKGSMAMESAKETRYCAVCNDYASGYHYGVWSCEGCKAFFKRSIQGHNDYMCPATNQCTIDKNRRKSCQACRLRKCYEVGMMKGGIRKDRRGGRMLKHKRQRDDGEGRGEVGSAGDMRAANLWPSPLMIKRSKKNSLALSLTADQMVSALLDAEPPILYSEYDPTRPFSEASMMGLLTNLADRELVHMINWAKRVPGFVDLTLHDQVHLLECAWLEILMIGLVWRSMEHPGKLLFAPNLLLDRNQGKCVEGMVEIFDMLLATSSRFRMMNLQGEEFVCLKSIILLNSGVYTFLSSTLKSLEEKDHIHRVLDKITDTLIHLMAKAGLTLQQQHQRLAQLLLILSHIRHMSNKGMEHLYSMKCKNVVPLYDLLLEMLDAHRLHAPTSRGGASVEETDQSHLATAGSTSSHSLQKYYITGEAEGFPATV

As to `O=C1C(c2[nH]c3ccccc3c2O)=Nc2ccccc21`, the result in assay [1], in [3] and in assay [5] was inactive. The Potency entry in [2], in [4], in assay [6] and in assay [7] was “inactive” in each case.

For the compound `Cc1ccc([N+](=O)[O-])cc1S(=O)(=O)O`, the compound was classed as inactive in [1] and in [5]. The Potency result in assay [2], in assay [8], in assay [6] and in assay [7] was “inactive” throughout.

For the compound `CC(C)c1cccc(C(C)C)c1`, the call in [1] and in assay [5] was inactive. In addition, the Potency entry in assay [2], in assay [4], in assay [6] and in assay [7] was “inactive” each time.

`CCCCCCCCCCCCCCCC(=O)OC(C)C`: the outcome in assay [1], in [3] and in assay [5] was inactive. In addition, the Potency result in assay [2], in [6] and in assay [7] was “inactive” in each case.

On to `O=C(O)c1ccccc1C(=O)O`, for which the result in assay [1] and in [5] was inactive. Further, the Potency result in assay [2], in assay [6] and in assay [7] was “inactive” each time.

On to `C[C@]12CC[C@@H]3c4ccc(O)cc4CC[C@H]3[C@@H]1C[C@@H](O)[C@@H]2O`, for which the call in [1], in [3] and in assay [5] was inactive. The Potency entry in [2], in assay [6] and in assay [7] was “inactive” each time.

`CCOC(=O)c1ccc(N)cc1`: the call in [1], in assay [3] and in assay [5] was inactive. Also, the Potency result in assay [2], in [6] and in [7] was “inactive” throughout.

For `O=S(=O)(O)c1ccc(N=Nc2c(O)ccc3cc(S(=O)(=O)O)ccc23)cc1`, the result in assay [1] and in assay [5] was inactive. Also, the Potency in [2] is 30.8 µM (active) and 27.3 µM (active); in assay [6] it was 30.8 µM (active) and 30.6 µM (active); in [7] it was 27.4 µM (active) and 27.3 µM (active). For the same compound, in assay [4], the Potency result is “inactive”.

Consider `O=S(=O)(O)c1ccccc1`, for which the compound was called inactive in assay [1] and in assay [5]. Further, the Potency entry in assay [2], in assay [4], in [6] and in [7] was “inactive” throughout.

For the compound `CC(=O)OCc1ccco1`, the outcome in assay [1] and in assay [5] was inactive. Also, the Potency result in [2], in assay [4] and in [6] was “inactive” throughout. In addition, the Potency in assay [7] is 68.2 µM (active) and inactive.

Take `N#Cc1ccccc1`: the result in assay [1] and in [5] was inactive. Further, the Potency entry in assay [2], in [4], in assay [6] and in assay [7] was “inactive” each time.

As to `CCCOC(=O)c1ccccc1`, the result in [1], in assay [3] and in assay [5] was inactive. Also, the Potency result in [2], in assay [6] and in [7] was “inactive” throughout.

For the compound `Cc1ccc(C(C)C)c(O)c1`, the compound was classed as inactive in assay [1], in assay [3] and in assay [5]. The Potency result in assay [2], in [4], in assay [6] and in assay [7] was “inactive” throughout.

Take `O=C(O)c1ccc(C(=O)O)c(C(=O)O)c1`: the call in assay [1] and in [5] was inactive. The Potency result in [2], in [8], in [6] and in [7] was “inactive” in each case.

On to `O=C(O)Cn1c(=O)n(Cc2ccc(Br)cc2F)c(=O)c2ccc(Cl)cc21`, for which the compound was classed as inactive in assay [1] and in assay [5]. In addition, the Potency result in assay [2], in assay [8] and in assay [4] was “inactive” in each case. The Potency is 27.3 µM (active) in assay [6] and 21.7 µM (active) in assay [7].

On to `O=C(OCC1CCC2OC2C1)C1CCC2OC2C1` (stereo unspecified), for which the compound was called inactive in assay [1] and in [5]. The Potency entry in assay [2] and in assay [4] was “inactive” throughout.

Consider `CC(O)CC(C)(C)O` (stereo unspecified), for which the call in assay [1] and in assay [5] was inactive. Also, the Potency result in assay [2], in assay [4], in assay [6] and in assay [7] was “inactive” throughout.

Regarding `c1ccc(Oc2ccccc2)cc1`, the result in [1] and in assay [5] was inactive. Also, the Potency result in [2], in assay [4], in assay [6] and in assay [7] was “inactive” in each case.

Consider `O=C1CCCC1`, for which the result in assay [1] and in assay [5] was inactive. For the same compound, the Potency result in assay [2], in assay [4], in assay [6] and in assay [7] was “inactive” in each case.

For the compound `C=CC[N+](C)(C)CC=C`, the outcome in assay [1] and in assay [5] was inactive. The Potency result in assay [2], in assay [6] and in assay [7] was “inactive” throughout.

On to `C=CC(C)CCCC(C)(C)O` (stereo unspecified), for which the result in [1] and in assay [5] was inactive. In addition, the Potency result in assay [2], in assay [4], in assay [6] and in assay [7] was “inactive” throughout.

Take `O=c1[nH]cnc2[nH]ncc12`: the compound was classed as inactive in assay [1], in [3] and in assay [5]. Also, the Potency entry in [2], in assay [9], in assay [4], in [6] and in [7] was “inactive” in each case.

In the case of `c1ccc2c(c1)Cc1ccccc1-2`, the outcome in assay [1] and in [5] was inactive. The Potency result in assay [2], in assay [9], in [4], in assay [6] and in assay [7] was “inactive” throughout.

On to `CC(C)(C)c1cc(Cc2cc(C(C)(C)C)c(O)c(C(C)(C)C)c2)cc(C(C)(C)C)c1O`, for which the compound was called inactive in assay [1] and in assay [5]. For the same compound, the Potency entry in assay [2], in assay [9], in assay [4], in assay [6] and in assay [7] was “inactive” throughout.

In the case of `CCCCCCO`, the outcome in assay [1] and in [5] was inactive. Moreover, the Potency entry in [2], in [4], in [6] and in assay [7] was “inactive” in each case.

For `COc1ccc(OC)cc1`, the compound was classed as inactive in assay [1] and in [5]. Further, the Potency result in [2], in assay [9], in assay [6] and in assay [7] was “inactive” in each case.

On to `O=C1c2ccccc2CCc2ccccc21`, for which the compound was classed as inactive in assay [1] and in assay [5]. The Potency result in assay [2], in assay [6] and in assay [7] was “inactive” throughout. Also, in [4], the Potency is 27.9 µM (active).

As to `Clc1ccccn1`, the compound was called inactive in [1] and in assay [5]. Also, the Potency entry in assay [2], in [6] and in assay [7] was “inactive” each time.

Consider `CC1(C)CC(N)CC(C)(CN)C1` (stereo unspecified), for which the compound was classed as inactive in assay [1] and in assay [5]. For the same compound, the Potency entry in [2], in [6] and in [7] was “inactive” in each case.

For `O=C(O)/C=C/C(=O)O`, the outcome in assay [1] and in [5] was inactive. The Potency entry in assay [4], in [6] and in assay [7] was “inactive” in each case.

Turning to `CCCCOC(=O)c1ccc(N)cc1`, the compound was called inactive in assay [1], in assay [3] and in assay [5]. Moreover, the Potency result in assay [2], in assay [6] and in assay [7] was “inactive” each time.

As to `COc1ccc(N)c(C)c1`, the compound was called inactive in [1] and in assay [5]. Further, the Potency entry in assay [2], in assay [6] and in assay [7] was “inactive” throughout.

As to `O=[N+]([O-])c1ccc2nc[nH]c2c1`, the outcome in assay [1] and in assay [5] was inactive. Moreover, the Potency result in assay [2], in assay [6] and in assay [7] was “inactive” each time.
